Experimental findings from PubChem BioAssay (NCATS) are described below.

Inconclusive results are not listed. A number with no mark means an inactive call. Activity calls are given as the source filed them. Calls follow the shape of the dose curve; as a rule, active = well fitted inhibition curve with a large enough effect; inconclusive = small, poorly fitted or top-dose-only effect; inactive = no such curve, though single readings can be large or run the other way.
Potency is read from the fitted curve at half-maximal effect.

The nature of the test: qHTS Screen of the MIPE 4.0 Collection Against Ewings Sarcoma (TC32) (AID 1259256). Also: nearly all actives have a fitted effect of over 45% in size.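 As to viability (percent of control): 100% = DMSO-treated cells and 0% = medium-only wells without cells.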 The settings on record: TC32 Ewing sarcoma viability, CellTiter-Glo, 48 h; series mostly up to 45.8 µM; viability (percent of control): at the top concentration. An outline of the steps:
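Compound titrations go onto adherent log-phase cells 4 h after seeding, incubate 48 h at 37C, then CellTiter-Glo luminescence reports viability relative to DMSO and cell-free controls.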
For orientation: qHTS replaces the single test concentration by a dilution series.
As for `O=C(O)[C@H]1O[C@H](Oc2cc3oc(-c4ccccc4)cc(=O)c3c(O)c2O)[C@H](O)[C@@H](O)[C@H]1O`, the Potency was 18.7 µM (active). `CC(C)C(C)C=CC(C)C1CCC2C3=CC=C4CC(O)CCC4(C)C3CCC21C` (configuration not stated): the “viability (percent of control)” value is 101%. On to `Cc1ccccc1C(C(=O)NC1CCCCC1)N(C(=O)Cn1ccnc1C)c1cccc(F)c1` (configuration not stated), for which the Potency is 8.33 µM (active). The same measure, in the same setting: the figure for `O=C(NCc1ccccc1)c1csc(Nc2ccncn2)n1` is 18.7 µM (active). Consider `O=C1c2c(O)cc(O)cc2O[C@H](c2cc(O)c(O)c(O)c2)[C@H]1O`, for which the “viability (percent of control)” value was 118%. In the case of `COc1ccc2cc(-c3nc(-c4ccc(S(C)=O)cc4)[nH]c3-c3ccncc3)ccc2c1` (configuration not stated), the Potency is 20.9 µM (active). As to `O=c1ccn([C@@H]2O[C@H](CO)[C@H](O)[C@H]2O)c(=O)[nH]1`, the “viability (percent of control)” value is 108%. Still for that read-out and setting: as for `c1ccc2c(-c3cnn4cc(-c5ccc(N6CCNCC6)cc5)cnc34)ccnc2c1`, the figure is 2.89%; as for `O=C(NC1CCOCC1)c1ccc(-c2cc(-c3cn[nH]c3-c3ccccn3)ccn2)cc1`, 114%. For the molecule `CCCCCCCCCCCC1=C(O)C(=O)C=C(O)C1=O`, the Potency was 23.5 µM (active). With `N#C[C@H]1C[C@H]2C[C@@H]2N1C(=O)[C@@H](N)C12CC3CC(CC(O)(C3)C1)C2`, the Potency was 16.6 µM (active). The same measure, in the same setting: the figure for `CC[C@H]1OC(=O)[C@H](C)[C@@H](O[C@H]2C[C@@](C)(OC)[C@@H](O)[C@H](C)O2)[C@H](C)[C@@H](O[C@@H]2O[C@H](C)C[C@H](N(C)C)[C@@H]2O)[C@](C)(O)C[C@@H](C)CN(C)[C@H](C)[C@@H](O)[C@]1(C)O` is 13.2 µM (active).
